Screen size: about 1,400 compounds; about 560 (40%) were called active. So high a share suggests a set chosen from earlier hits. This is one part of the list. Unmarked numbers belong to inactive results.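 How the source made its calls: active means mean inhibition over duplicate tests at 10 µM above 50%; inactive means the rest.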

Among the data in PubChem BioAssay AID488857 (Sanford-Burnham Center for Chemical Genomics, 2010) are inhibition values, retold here.

The assay is described as follows: ASC/caspase-1 reporter retest in S. cerevisiae at one dose, specificity check for NALP1 project (AID 488857). The conditions noted are these: S. cerevisiae ASC/Caspase-1, beta-galactosidase luminescence, 24 h; at 10 µM; hits give high values.
A word on the inhibition: it is the relative decrease from the control value, in per cent. As for `CN1C2CCC1/C(=C/c1ccccn1)C(=O)/C2=C\c1ccccn1`, the inhibition is 96.9% (active). Turning to `CC(Cc1ccccc1)NC(=O)/C=C/c1ccc(Cl)cc1` (centres undefined), the inhibition is 71.7% (active). For `c1ccc2sc(NC3=NCCN3)nc2c1`, the inhibition was 100% (active). For `Nc1ccc(C2(c3ccc(N)cc3)CN3CCC2CC3)cc1` the value was 35%; for `CN[C@H]1C[C@H]2O[C@@](C)([C@H]1OC)n1c3ccccc3c3c4c(c5c6ccccc6n2c5c31)C(=O)NC4`, 99.2% (active); for `CCCCCn1c(=O)c(C(=O)Nc2nc3ccccc3[nH]2)c(O)c2ccccc21`, 36.8%. For `CC(C)NS(=O)(=O)c1ccc(OCC(=O)N2CCN(C)CC2)cc1` the value was 17.6%.

As for `CC(C)CCn1c(=O)c(C(=O)NCc2ccco2)c(O)c2ccccc21`, the inhibition was 44.8%. For `CC1CCCC(C)N1/N=C/c1c[nH]c2ccc(Br)cc12` (centres undefined) the value was 45.3%. Regarding `CCCCN(Cc1ccccc1)C1CCN(CCc2ccccc2)CC1`, the inhibition was 52.6% (active).

With `Cc1ccc(-c2nc(N3CCOCC3)s[n+]2-c2ccccc2)cc1`, the inhibition is 61.9% (active). For `Cc1ccc(Cn2cc(C=O)c(-c3ccc(C)cc3)n2)cc1` the value was 67.5% (active); for `CSc1ncc(Cl)c(C(=O)O)n1` (tested in a mixture with another compound), 35.1%; for `N#CCCn1cc(C(=O)NCc2ccccc2)c(-c2ccccc2)n1`, 39.2%. Take `O=C(c1ccccc1)C(CN1CCCC1)c1ccccc1` (centres undefined): the inhibition is 25.8%. For `Clc1ccc2nc3c(c(-c4ccccc4)c2c1)CNCC3` the value was 57% (active); for `Cc1cccc(N2C(=O)NC(=O)/C(=C/c3ccc([N+](=O)[O-])o3)C2=O)c1`, 45%.

For `O=C(c1cc2c(s1)-c1ccccc1OC2)N1CCC2(CC1)OCCO2`, the inhibition is 53.8% (active). For `C[C@H]1C[C@@H](C)C(=O)[C@@H]([C@H](O)CC2CC(=O)NC(=O)C2)C1` the value was 98.8% (active); for `Fc1ccc(C(OCCN2CCCC2)c2ccc(Br)cc2)cc1` (centres undefined), 53.5% (active); for `Cc1cc2ccccn2c1C(C[N+](=O)[O-])c1c(F)cccc1Cl` (centres undefined), 52.8% (active). For `COCCNCCOc1ccc(C(C)(C)c2ccccc2)cc1` the value was 52.3% (active); for `Cc1ccc(S(=O)(=O)NC(CC(=O)N2CCC3(CC2)OCCO3)c2ccco2)cc1` (centres undefined), 31.6%; for `CC(Cc1ccccc1Sc1ccccc1)N(C)C` (centres undefined), 42.8%. Turning to `CCOCCN1CCN(c2nnc3n2-c2ccc(Cl)cc2C(c2ccccc2Cl)=NC3)CC1`, the inhibition was 30.9%.

`COc1cc(/C=C(/C)[N+](=O)[O-])ccc1OCc1ccccc1Cl`: the inhibition is 80.2% (active). With `O=C1/C(=C/c2cc3c(cc2Cl)OCO3)N2CCC1CC2`, the inhibition was 55% (active).

Turning to `CN1CCN(c2ccc(N)c(N3CCN(C)CC3)c2)CC1`, the inhibition was 31.1%. For `Cc1ccc(/C=C2\C(=O)NC(=O)N(CC3CCCO3)C2=O)s1` (centres undefined) the value was 46.5%.

For the compound `CC1(C)C[C@H]2C=C(C=O)[C@]3(C=O)C[C@]3(C)[C@H]2C1`, the inhibition is 81.3% (active). For `Nc1cc(Cl)c2nonc2c1[N+](=O)[O-]` the value was 57.1% (active). For `COc1cc2c(cc1OC)CN(c1ccc([N+](=O)[O-])c(C(F)(F)F)c1)CC2` the value was 69% (active). In the case of `CNC(=O)Oc1ccc2ncccc2c1`, the inhibition was 42.4%.

Turning to `Nc1c2c(nc3sc4c(c13)CCCC4)CCCCC2`, the inhibition is 58.4% (active).

On to `Nc1c2c(nc3sc4c(c13)CCCCC4)CCCC2`, for which the inhibition is 91.1% (active). For `Cc1ccc(C)c(NC(=S)NCCc2cnc[nH]2)c1` the value was 42.5%; for `CN1/C(=C\C=C\C2=[N+](C)c3ccc4ccccc4c3C2(C)C)C(C)(C)c2ccccc21`, 99.7% (active); for `CCOc1cc(CNCCc2c[nH]c3ccccc23)cc(Cl)c1OCC`, 43.5%.

With `O=C1/C(=C/c2cccc([N+](=O)[O-])c2)N2CCC1CC2`, the inhibition is 51.1% (active).
